Experiment [1] can be described thus: qHTS assay to identify small molecule agonists of the estrogen receptor alpha (ER-alpha) signaling pathway in the presence of an antagonist - cell viability counter screen (AID 1259386).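 Note: series mostly up to about 92 µM; cells exposed to compounds for 22 h at 37 °C before the viability read; nearly all actives have a fitted effect of over 30% in size.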 The method, boiled down: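 Using estrogen-depleted VM7Luc4E2 cells, the 15-concentration compound series was applied together with 10.0nM ICI-182,780 and incubated 22hr at 37C/5% CO2. Cell viability was then scored by CellTiter-Fluor.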

The target of experiment [2] is Progesterone receptor (Homo sapiens) (UniProt P06401). As to the kind of experiment: qHTS assay to identify small molecule agonists of the progesterone receptor (PR) signaling pathway (AID 1346784; calls by dose curve; note: nearly all actives have a fitted effect of over 30% in size). The method, boiled down: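 PR-UAS-bla HEK 293T cells (beta-lactamase reporter under UAS) in 2% charcoal-stripped FBS, dosed with 23 nL compound after 6 hr, incubated 16hr at 37C. LiveBLAzer B/G FRET substrate added, fluorescence read after 2 hours.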
Progesterone receptor (Homo sapiens), sequence (P06401 whole entry, looked up): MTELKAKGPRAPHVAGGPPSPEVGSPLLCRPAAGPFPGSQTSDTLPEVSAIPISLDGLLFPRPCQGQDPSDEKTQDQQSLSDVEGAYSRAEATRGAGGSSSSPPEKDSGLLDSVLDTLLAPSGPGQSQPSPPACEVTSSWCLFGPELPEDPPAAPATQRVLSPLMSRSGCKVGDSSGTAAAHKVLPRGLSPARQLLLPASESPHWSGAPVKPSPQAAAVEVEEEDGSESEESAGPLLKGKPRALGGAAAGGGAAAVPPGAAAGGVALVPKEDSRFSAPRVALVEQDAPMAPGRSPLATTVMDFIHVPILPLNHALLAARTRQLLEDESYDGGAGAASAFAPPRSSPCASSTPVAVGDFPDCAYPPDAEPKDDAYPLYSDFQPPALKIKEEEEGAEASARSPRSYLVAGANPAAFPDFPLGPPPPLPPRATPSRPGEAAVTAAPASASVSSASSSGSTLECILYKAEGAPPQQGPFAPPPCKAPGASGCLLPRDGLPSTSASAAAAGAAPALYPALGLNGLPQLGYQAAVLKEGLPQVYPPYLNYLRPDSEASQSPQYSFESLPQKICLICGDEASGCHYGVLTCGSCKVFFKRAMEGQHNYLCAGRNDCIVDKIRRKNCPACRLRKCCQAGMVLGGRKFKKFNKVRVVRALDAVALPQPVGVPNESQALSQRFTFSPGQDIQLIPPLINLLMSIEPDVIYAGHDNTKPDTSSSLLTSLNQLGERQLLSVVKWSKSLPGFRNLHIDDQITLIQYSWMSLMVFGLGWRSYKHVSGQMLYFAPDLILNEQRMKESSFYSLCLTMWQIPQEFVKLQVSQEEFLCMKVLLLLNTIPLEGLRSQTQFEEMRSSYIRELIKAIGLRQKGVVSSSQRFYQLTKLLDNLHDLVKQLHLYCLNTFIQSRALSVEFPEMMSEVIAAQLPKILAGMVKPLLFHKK

For experiment [3] the target is unchanged. As to the kind of experiment: qHTS assay to identify small molecule antagonists of the progesterone receptor (PR) signaling pathway (AID 1346795; active = well fitted inhibition curve with a large enough effect in the signal ratio in the repeat runs, not every such curve was filed as active; the % refers to the signal ratio; note: potency is the fitted concentration of half-maximal effect). The procedure, abridged: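 PR-UAS-bla HEK293T cells with beta-lactamase reporter under UAS control, in 2% charcoal-stripped FBS, treated with compounds plus 1 nM promegestone (R5020, final) for 16 hr at 37C. Read-out: FRET beta-lactamase substrate fluorescence after 2 hr at room temperature.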

A short description of experiment [4]: qHTS assay to identify small molecule antagonists of the progesterone receptor (PR) signaling pathway - cell viability counter screen (AID 1346798). Note: nearly all actives have a fitted effect of over 50% in size. Note: potency is the fitted concentration of half-maximal effect. The method, boiled down:
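PR-UAS-bla HEK293T cells, 3,000/well in 2% charcoal-stripped FBS medium, dosed with compounds plus R5020 agonist and incubated 16 h at 37C. Viability then measured in the same wells by CellTiter-Glo luminescence after 30 min at RT.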

A short description of experiment [5]: qHTS assay to identify small molecule antagonists of the TGF-beta/Smad signaling pathway - cell viability counter screen (AID 1346824). Note: nearly all actives have a fitted effect of over 50% in size. The method, boiled down: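 SBE-bla HEK 293T cells, incubated overnight, then compound plus 0.25 ng/mL TGF-beta1 (stock added) for 5 hr at 37 C. Viability was read in the same wells by CellTiter-Glo luminescence after 30 min at room temperature.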

A short description of experiment [6]: qHTS assay to identify small molecule agonists of the TGF-beta/Smad signaling pathway - cell viability counter screen (AID 1346829). Note: top concentration of the series differs between compounds; nearly all actives have a fitted effect of over 45% in size. The procedure, abridged:
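In parallel with the Smad reporter read, viability of HEK 293T cells stably carrying SBE-bla is quantified by ATP luminescence following 5 hr compound treatment.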

A short description of experiment [7]: qHTS assay to identify small molecule agonists of the TGF-beta/Smad signaling pathway (AID 1346859; active = well fitted activation curve with a large enough effect in the signal ratio in the repeat runs, not every such curve was filed as active; the % refers to the signal ratio; note: series mostly up to about 77 µM). The method, boiled down: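 SBE-bla HEK293T cells plated overnight, then compound exposure for 5 h at 37 C. Beta-lactamase reporter read with LiveBLAzer B/G FRET substrate after 2 h at room temperature, fluorescence at 405 nm excitation, 460/530 nm emission.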

Experiment [8] deals with Thyrotropin-releasing hormone receptor (Homo sapiens) (UniProt P34981). The experiment can be described thus: qHTS assay to identify small molecule antagonists of the thyrotropin-releasing hormone receptor (TRHR) signaling pathway (AID 1346877; active = well fitted inhibition curve with a large enough effect in the repeat runs, not every such curve was filed as active; note: series mostly up to about 51 µM). The procedure, abridged:
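Calcium signal in dye-loaded TRHR/HEK293 cells; compounds added 5 min before TRH (1 nM final); fluorescence monitored 3 min at 1 s steps.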

The target is the same in experiment [9]. The experiment can be described thus: qHTS assay to identify small molecule agonists of the thyrotropin-releasing hormone receptor (TRHR) signaling pathway (AID 1346891; calls by dose curve; note: series mostly up to about 58 µM). The procedure, abridged: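 HEK293 cells expressing TRHR plated 18 h at 37 C/5% CO2, calcium dye-loaded 2 h at 37 C, then compound added (agonist mode); kinetic calcium fluorescence read 3 min at 1 s intervals; 15 concentrations in triplicate.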

A short description of experiment [10]: Human pregnane X receptor (PXR) small molecule agonists, qHTS cell viability counter screen (AID 1346977). Note: nearly all actives have a fitted effect of over 50% in size. The procedure, abridged:
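PXR-Luc HepG2 cells (2,000/well, 5% charcoal-stripped FBS) preincubated 5 hr, then exposed to compounds 24 hr at 37 C. Viability read in the same wells by CellTiter-Fluor fluorescence, reagent added at 23 hr, 1 hr incubation.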

Experiment [11] in a line: Caspase-3/7 induction in HepG2 cells by small molecules, qHTS assay (AID 1346978). Note: nearly all actives have a fitted effect of over 15% in size. The procedure, abridged: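 Wild-type HepG2 cells, 2,000/well, settled 5 hr at 37 C and 5% CO2, then compound-treated for 17 hr; caspase-3/7 activity read by luminescent Caspase-Glo 3/7 after 30 min at room temperature.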
Experiment [12] in a line: Caspase-3/7 induction in CHO-K1 cells by small molecules, qHTS cell viability counter screen (AID 1346979). Note: nearly all actives have a fitted effect of over 35% in size. The method, boiled down: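 Wild-type CHO-K1 cells (1,500/well) treated with compound after 5 h plating; after 16 h at 37C, viability read as CellTiter-Fluor fluorescence following 1 h reagent incubation, in the same wells as the caspase read.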
Experiment [13] in a line: Caspase-3/7 induction in CHO-K1 cells by small molecules, qHTS assay (AID 1346980). Note: nearly all actives have a fitted effect of over 15% in size. The method, boiled down: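 Wild-type CHO-K1 cells exposed to compounds for 17hr at 37 C, 5% CO2. Caspase-3/7 activity then measured by Caspase-Glo 3/7 luminescence after 30min at room temperature.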
A short description of experiment [14]: Caspase-3/7 induction in HepG2 cells by small molecules, qHTS cell viability counter screen (AID 1346981). Note: series mostly up to about 92 µM; nearly all actives have a fitted effect of over 30% in size. The method, boiled down: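 After a 5-hr attachment period at 37 C and 5% CO2, wild-type HepG2 cells received compounds in DMSO. Sixteen hours later CellTiter-Fluor was dispensed and the fluorescent signal quantified after a further hour.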
Experiment [15] is described as follows: qHTS assay to identify small molecule agonists of the progesterone receptor (PR) signaling pathway - cell viability counter screen (AID 1346799; calls by dose curve; note: nearly all actives have a fitted effect of over 45% in size; note: potency is the fitted concentration of half-maximal effect). The method, boiled down:
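Counter screen in the PR-UAS-bla HEK293T wells (2% charcoal-stripped FBS, 16 h compound exposure at 37 C) after the bla read. CellTiter-Glo added, 30 min at room temperature, luminescence read as cell viability.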

Experiment [16] has as its target Nuclear receptor subfamily 1 group I member 2 (Homo sapiens) (UniProt O75469). As to the kind of experiment: Human pregnane X receptor (PXR) small molecule agonists, qHTS assay (AID 1346982). Note: nearly all actives have a fitted effect of over 35% in size. Note: potency is the fitted concentration of half-maximal effect. The method, boiled down:
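Tox21 qHTS; PXR-Luc HepG2; compounds pinned from DMSO; 24 hr, 37 C; ONE-Glo luciferase detection, 30 min room temperature.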

Experiment [17] concerns the target Cytochrome P450 2D6 (Homo sapiens) (UniProt P10635). The experiment can be described thus: Cytochrome P450 Family 2 Subfamily D Member 6 (CYP2D6) small molecule antagonists: luciferase reporter qHTS assay (AID 1671196). Note: series mostly up to about 120 µM; nearly all actives have a fitted effect of over 50% in size. The method, boiled down: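 Room-temperature luminescent CYP2D6 activity assay: compound preincubated 10 min with enzyme–substrate mix, NADPH-initiated reaction 1 h, detection reagent 20 min before reading.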

Experiment [18] addresses Nuclear receptor subfamily 1 group I member 2 (Homo sapiens) (UniProt O75469). As to the kind of experiment: Human pregnane X receptor (PXR) activation by small molecules, qHTS assay (AID 1346985). Note: nearly all actives have a fitted effect of over 40% in size. The method, boiled down:
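DPX-2 cells (HepG2 co-transfected with a PXR response element and a CYP3A4-promoter luciferase construct) were seeded at 2,000 per well, rested 5 hr at 37C, then exposed to DMSO-dissolved compounds for 24 hr. Activation was read as luciferase luminescence.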

The target is the same in experiment [19]. The experiment can be described thus: CYP3A4 induction through human pregnane X receptor (PXR) by small molecules, qHTS assay (AID 1346984). Note: nearly all actives have a fitted effect of over 40% in size. The method, boiled down:
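Cells (DPX-2; HepG2 with PXR element plus CYP3A4-promoter luciferase) settled 5hr, then were treated 24hr at 37C. A 3hr, 3uM-final Luciferin-IPA step preceded luminescence measurement with One-Glo.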

From PubChem BioAssay (Tox21) come the findings set out here.

The structures appear in SMILES notation. Values without a mark were called inactive. Inconclusive results are not listed. Active and inactive are the calls of the source. Unless noted, calls come from the whole dose curve; as a rule, active = well fitted curve in the direction sought with a large enough effect in the repeat runs; inconclusive = weak or mixed curves; inactive = no such curve, though single readings can be large; an effect the other way counts as inactive or inconclusive.

Cytochrome P450 2D6 (Homo sapiens), sequence (P10635 whole entry, looked up): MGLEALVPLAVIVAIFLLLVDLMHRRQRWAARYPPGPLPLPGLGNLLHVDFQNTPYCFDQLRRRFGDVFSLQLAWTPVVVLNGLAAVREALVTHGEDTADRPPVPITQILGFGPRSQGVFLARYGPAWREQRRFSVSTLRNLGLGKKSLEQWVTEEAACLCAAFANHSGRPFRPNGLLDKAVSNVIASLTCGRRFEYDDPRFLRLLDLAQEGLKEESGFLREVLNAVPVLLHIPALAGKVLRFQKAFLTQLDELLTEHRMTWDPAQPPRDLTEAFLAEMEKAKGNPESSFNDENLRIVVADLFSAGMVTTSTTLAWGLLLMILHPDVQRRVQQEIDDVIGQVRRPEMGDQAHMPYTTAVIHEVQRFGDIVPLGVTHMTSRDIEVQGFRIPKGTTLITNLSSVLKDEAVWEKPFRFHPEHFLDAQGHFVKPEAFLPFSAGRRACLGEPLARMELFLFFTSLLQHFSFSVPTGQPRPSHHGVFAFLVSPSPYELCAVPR
Nuclear receptor subfamily 1 group I member 2 (Homo sapiens), sequence (O75469 whole entry, looked up): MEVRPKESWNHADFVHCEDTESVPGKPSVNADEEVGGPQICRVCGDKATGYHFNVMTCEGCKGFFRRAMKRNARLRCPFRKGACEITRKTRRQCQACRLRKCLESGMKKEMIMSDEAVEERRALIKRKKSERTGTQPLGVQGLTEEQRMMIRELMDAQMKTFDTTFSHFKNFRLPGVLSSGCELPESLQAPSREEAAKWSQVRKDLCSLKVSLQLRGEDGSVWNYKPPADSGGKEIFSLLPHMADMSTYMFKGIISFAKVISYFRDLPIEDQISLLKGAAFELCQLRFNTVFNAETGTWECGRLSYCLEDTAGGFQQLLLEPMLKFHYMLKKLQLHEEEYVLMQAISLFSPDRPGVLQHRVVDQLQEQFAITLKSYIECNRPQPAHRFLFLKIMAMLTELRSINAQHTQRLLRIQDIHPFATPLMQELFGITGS
Thyrotropin-releasing hormone receptor (Homo sapiens), sequence (P34981 whole entry, looked up): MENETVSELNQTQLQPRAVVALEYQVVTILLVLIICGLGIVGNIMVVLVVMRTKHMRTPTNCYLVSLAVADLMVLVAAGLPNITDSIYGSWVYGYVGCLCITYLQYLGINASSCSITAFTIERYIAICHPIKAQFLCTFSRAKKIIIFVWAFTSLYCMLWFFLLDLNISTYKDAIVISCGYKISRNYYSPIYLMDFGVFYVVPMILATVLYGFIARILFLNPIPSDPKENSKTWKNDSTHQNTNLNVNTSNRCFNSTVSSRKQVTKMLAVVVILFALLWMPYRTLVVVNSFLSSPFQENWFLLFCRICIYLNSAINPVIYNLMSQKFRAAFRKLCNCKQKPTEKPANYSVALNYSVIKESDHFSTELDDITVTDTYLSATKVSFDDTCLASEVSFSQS

`COC(=O)CCS`: the Potency entry in [1], in experiment [2], in experiment [3], in experiment [4], in experiment [5] and in experiment [6] was “inactive” in each case. Besides, the Potency entry in experiment [7], in experiment [9], in experiment [10], in experiment [11], in [12] and in experiment [13] was “inactive” throughout. The Potency result in [14] is “inactive”. The compound was classed as inactive in experiment [8].

Take `O=C(OC(=O)c1ccccc1)c1ccccc1`: the Potency entry in [1], in experiment [2], in [3], in experiment [4], in experiment [15] and in [5] was “inactive” each time. For the same compound, the Potency result in experiment [6], in experiment [7], in experiment [9], in experiment [10], in experiment [11] and in experiment [13] was “inactive” throughout. Moreover, the Potency result in experiment [14], in [16] and in experiment [17] was “inactive” each time. Besides, the outcome in [8] was inactive.

On to `C[C@@H](CN(C)C)CN1c2ccccc2Sc2ccccc21`, for which the Potency result in experiment [1], in experiment [2], in [5], in [6], in [7] and in [11] was “inactive” in each case. Further, the Potency entry in experiment [13] and in [18] was “inactive” throughout. In addition, the Potency in experiment [3] was 26.6 µM (active); in experiment [4], 18.8 µM (active); in [15] it was 10.6 µM (active).

Take `CC1=C(CC=O)C(C)(C)CCC1`: the Potency entry in experiment [1], in experiment [2], in [3], in experiment [4], in experiment [15] and in [5] was “inactive” in each case. Also, the Potency entry in experiment [6], in experiment [7], in [9], in experiment [11], in experiment [12] and in [13] was “inactive” throughout. Further, the Potency entry in [14] is “inactive”. For the same compound, the outcome in experiment [8] was inactive. Further, the Potency in experiment [16] is 24.3 µM (active).

As to `O=C(/C=C/c1ccccc1)OCCc1ccccc1`, the Potency result in experiment [1], in experiment [2], in [3], in experiment [4], in experiment [15] and in [6] was “inactive” each time. Moreover, the Potency entry in experiment [9], in experiment [10], in experiment [11], in experiment [13], in [16] and in experiment [17] was “inactive” each time. Moreover, the compound was classed as inactive in experiment [8].

With `CCC(C)(C)OC`, the Potency entry in experiment [1], in [2], in experiment [3], in experiment [4], in [5] and in [6] was “inactive” each time. Besides, the Potency result in experiment [7], in experiment [9], in [10], in experiment [11], in experiment [12] and in [13] was “inactive” in each case. Besides, the Potency result in [14] and in [16] was “inactive” each time. For the same compound, the compound was classed as inactive in experiment [8].

As for `COc1ncnc(NS(=O)(=O)c2ccc(N)cc2)c1OC`, the Potency entry in experiment [1], in experiment [2], in [3], in experiment [4], in experiment [5] and in [6] was “inactive” in each case. In addition, the Potency entry in experiment [7], in [9], in [10], in [11], in [12] and in experiment [13] was “inactive” in each case. Besides, the Potency entry in experiment [14], in experiment [19], in experiment [18] and in experiment [17] was “inactive” each time. For the same compound, in [8], the compound was called inactive.

Regarding `COc1ccc(OC(=O)N(CC(=O)O)Cc2ccc(OCCc3nc(-c4ccccc4)oc3C)cc2)cc1`, the Potency entry in experiment [1], in experiment [2], in [3], in [15], in [5] and in experiment [6] was “inactive” each time. Also, the Potency entry in experiment [9], in experiment [10], in [11], in experiment [12], in experiment [13] and in [16] was “inactive” each time. For the same compound, the Potency entry in experiment [17] was “inactive”. Further, the result in experiment [8] was inactive.
